DRD3 antagonist: blocks the human D3 dopamine receptor; D3R cells, DiscoveRx beta-arrestin luminescence, antagonist mode; stronger effect = lower value; max response, negative = inhibition, %; 360,000 tested, 2.5% active; in the data active = max response below about -50%; inconclusive = no clear call, values can overlap the other calls; also: % is scaled to controls: 0 for no effect and ±100 for the full control effect
Target sequence (P35462 whole entry, looked up): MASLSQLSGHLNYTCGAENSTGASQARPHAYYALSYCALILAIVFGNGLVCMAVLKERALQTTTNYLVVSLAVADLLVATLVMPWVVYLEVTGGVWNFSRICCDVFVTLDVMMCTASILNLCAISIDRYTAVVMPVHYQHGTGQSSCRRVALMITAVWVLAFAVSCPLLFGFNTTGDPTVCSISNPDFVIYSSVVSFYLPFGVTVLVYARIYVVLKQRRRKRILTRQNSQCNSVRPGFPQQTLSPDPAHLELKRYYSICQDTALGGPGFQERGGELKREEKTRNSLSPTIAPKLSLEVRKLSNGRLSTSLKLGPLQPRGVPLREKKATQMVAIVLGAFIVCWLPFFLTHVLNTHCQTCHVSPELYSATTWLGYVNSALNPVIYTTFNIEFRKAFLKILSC
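Cells plated overnight at 1500 cells/well, then exposed to library compounds with dopamine controls for 90 minutes at 37 degrees C. DiscoveRx reagent added for 30–60 minutes at room temperature; luminescence read, quantitative HTS format.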
ATXN viability: reduces viability in counter-screen for ATXN expression inhibitors | 400,000 tested, 0.49% active | S2 cells (HEK-293 line with an ATXN2-luciferase reporter) viability, CellTiter-Fluor protease fluorescence, 24 h | Potency, µM (series often up to 56.7 µM), actives largely listed as cytotoxic; also: potency is read from the fitted curve at half-maximal effect; nearly all actives have a fitted effect of over 40% in size
DRD3 agonist: agonists of human D3 dopamine receptor | P35462 | 410,000 tested, 0.58% active | D3R DiscoveRx beta-arrestin cells, luminescence, 90 min | AID 652048 | max activation, %; in the data active = max activation above about 30%; also: 0% is about no effect
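Cells at 1500/well, incubated overnight, then treated with pinned compounds (dopamine as control) for 90 min at 37 degrees C. DiscoveRx reagent added for 30 - 60 minutes at room temperature; luminescence read.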
ATXN2 expr inh: ATXN2 expression inhibition. HEK-293 ATXN2-luciferase reporter, luminescence, 24 h. Potency, µM (titrated, usually from 57 µM), for inactives: top-dose activity change, negative = inhibition, hits mostly inhibitors. 360,000 tested, 0.72% active; also: potency is read from the fitted curve at half-maximal effect; % is scaled to controls: 0 for no effect and ±100 for the full control effect; nearly all actives have a fitted effect of over 55% in size
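qHTS (up to 57 uM final) was run with 24 h compound exposure of reporter cells at 37 °C. Each well was multiplexed: SteadyGlo luminescence measured ATXN2-luciferase expression after a fluorogenic Gly-Phe-AFC viability readout (25 uM final).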
TGFb inhibitor: inhibitors of TGF-b signaling; AID 588855; Potency, µM (top dose mostly 46.1 µM), inactives show top-dose activity, negative = inhibition, most hits filed as inhibitors; HepG2 CAGA-GFP TGF-b/SMAD3 reporter, GFP fluorescence, 18 h; TGF-beta stimulated, 500 pg/mL final; 410,000 tested, 1.2% active; also: potency is read from the fitted curve at half-maximal effect; % is scaled to controls: 0 for no effect and ±100 for the full control effect; nearly all actives have a fitted effect of over 65% in size
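Per well, imaged GFP fluorescence of HEPG2 CAGA-GFP cells gives the signal; cells get compound, then TGF-beta (500 pg/mL final), 18 h at 37 degrees C; %Activity versus -TGF-beta and +DMSO controls.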
HepG2 tox: counter-screen for TGF-b inhibitors: cytotoxicity in HepG2 cells. AID 588856. Potency, µM (series often up to 46.1 µM), inactives show at the highest dose activity change, negative = cytotoxicity, actives largely listed as cytotoxic. HepG2 CAGA-GFP viability, ATP luminescence, 18 h. 410,000 tested, 0.76% active; also: potency is read from the fitted curve at half-maximal effect
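HepG2 CAGA-GFP cells (1000/well, DMEM with 1% FBS) received compound, then TGF-beta at 500 pg/mL final, and were incubated 18 hours at 37 degrees C. Viability was read by CellTiter-Glo luminescence. Media-only wells were set as complete cell-killing and DMSO as no toxicity.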
An asterisk follows results filed as active; i = inactive; u = inconclusive; x = no result shown; [ ] = dose if it differs, or a comment. Most compounds without a hit are left out; they make up all but 4.7% or so of the library. Unless noted, calls follow the shape of the dose curve; as a rule, active = well fitted curve in the direction sought with a large enough effect; inconclusive = small, poorly fitted or top-dose-only effect, or another doubt; inactive = no such curve, though single readings can be large; an effect the other way counts as inactive or inconclusive.

SMILES	DRD3 antagonist	ATXN viability	DRD3 agonist	ATXN2 expr inh	TGFb inhibitor	HepG2 tox
COc1cccc(-c2nn(C)c3sc(C(=O)NCCc4ccc(Cl)cc4)cc23)c1	x	u	5	-18%	-17%	-27%
CCc1cc(SC#N)cc(CC)c1NC(=O)CCl	-25	u	1	u	7.9µM*	-81%
CCOc1ccc(NC(=O)c2cc(C)nc3c2c(C)nn3-c2ccc(C)cc2)cc1	x	i	7	14%	22%	9%
O=C(COc1ccc(C(=O)O)cc1)Nc1cccc(C(F)(F)F)c1	29	i	-13	-26%[11.3 µM]	4%	-6%
Clc1cc2nc[nH]c2cc1Cl	10	i	37*	13%	-1%	5%
COc1ccc(Nc2c(-c3cccc(O)c3)nc3cnccn23)cc1	x	i	5	6%	6.3µM*	-10%
N#CCSc1nnc(-c2sc3ccccc3c2Cl)o1	-6	i	3	-9%	0%	-34%
CCN(CCC#N)c1ccc(/C=C/c2ccnc3ccccc23)cc1	x	x	x	x	u	-44%
CSc1nc(NCC(C)C)c2c3c(sc2n1)CN(C)CC3	-72*	i	-11	3%	-10%	3%
CC1CCN(CCC(=O)N2CCCc3c2c(=O)oc2ccc(O)cc32)CC1	-63*	i	-8	5%	u	-11%
O=C(CCl)Nc1cccc(-c2cnc3ccccc3n2)c1	-7	x	2	u	7.1µM*	11µM*
O=C1C(Cl)=C(N2CCOCC2)C(=O)N1c1ccc(Br)cc1	-69*	i	-12	x	-1%	-16%
CCN1CCCC1CNC(=O)C(=O)Nc1cccc(OC)c1 (configuration not stated)	-7	u	1	11%	-3%	2%
COC(=O)c1sccc1NC(=O)c1cc(-c2cc(C)ccc2C)nc2ccccc12	19	i	26	-32%	-26%	-5%
COc1ccc(CC2S/C(=N/N=C/c3ccccc3O)NC2=O)cc1 (configuration not stated)	-17	u	-12	u	7.9µM*	-51%
COc1ccc(CCNC(=O)NCCc2c[nH]c3ccccc23)cc1OC	5	i	-1	-19%	3%	-14%
Cc1ccc2c(c1)[C@@H]1CN(C)CC[C@@H]1N2S(=O)(=O)c1ccc(F)cc1	-63*	i	-21	-18%	16%	2%
N#CC1=C(SCC(=O)Nc2cccc3cccnc23)NC(=O)C(C#N)C12CCCCC2 (configuration not stated)	35	i	39*	0%	-12%	-5%
CCc1cccc2c1Sc1ccccc1CC2N1CCNCC1 (configuration not stated)	-63*	x	-24	x	u	-134%
CCOC(=O)C1(CCc2ccccc2)CCN(Cc2ccc(C(=O)OC)cc2)CC1	-69*	i	-20	-36%	-6%	0%
COc1ccc(C2Nc3ccccc3C(=O)N2Cc2ccco2)cc1COc1c(C)cccc1C (configuration not stated)	x	x	x	x	u	-73%
C=CCC[C@@H](Cc1ccc(F)cc1)C(=O)OC[C@H](Cc1c[nH]c2ccccc12)NC(=O)[C@@H](CC=C)CC(=O)N[C@@H](CO)Cc1ccccc1	10	u	11	-12%	u	-49%
Cc1cc(C)n(CC(O)Cn2c3ccc(Cl)cc3c3cc(Cl)ccc32)c(=O)n1 (configuration not stated)	-20	u	0	32µM*	u	-87%
N#Cc1ccccc1OCCCNC1CCCC1	-80*	i	-4	21%	-21%	4%

Assay outcomes as filed in PubChem.
